Source: PubChem BioAssay (National Center for Advancing Translational Sciences (NCATS))
Luc counter: blocks Kinase-Glo luciferase, a counter-screen artifact. Q27757. Kinase-Glo luciferase, ATP luminescence, 8 min. 200,000 compounds, 0.28% hits. Potency, µM (top dose mostly 38.3 µM), inactives show at the top dose activity change, negative = inhibition, usual class: inhibitors; active = well fitted inhibition curve with a large enough effect; inconclusive = small, poorly fitted or top-dose-only effect; note: potency is the fitted concentration of half-maximal effect; nearly all actives have a fitted effect of over 60% in size
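Compounds were added to a substrate mix at pH 7.2 (50 mM imidazole, 10 uM ATP, within the enzyme's linear range), followed by Kinase-Glo detection reagent; luminescence was measured after 8 minutes at ambient temperature.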
PNC assembly inh: blocks assembly of the perinucleolar compartment | PC3M PTB-GFP, PNC prevalence imaging, 16 h; active compounds read low | activity change (PNC), negative = inhibition, % at 10 µM | 140,000 compounds, 3.1% hits | AID 2417;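 active = readout at or below -70, meaning at least 70% loss of cells showing the perinucleolar compartment, a nuclear body marking cancer cells; inconclusive = readout between -30 and a set limit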;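 note: plate controls were DMSO wells for no effect and camptothecin positive control wells for full effect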
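PC3M cells stably expressing PTB-GFP, 750–1000 cells/well, treated 16 h at 37 °C with compound (23 nl of library stock), in duplicate. After paraformaldehyde fixation and Hoechst stain, imaged at 20x; PNC prevalence scored by image analysis.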
HPGD inh: blocks human HPGD enzyme activity; AID 894; Potency, µM, for the others: at the top dose activity change, negative = inhibition, actives largely listed as inhibitors; purified HPGD, NADH fluorescence kinetic, PGE2 substrate; 150,000 compounds, 4.3% hits; note: potency is the fitted concentration of half-maximal effect
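NADH formation kinetics: reaction with 30 uM PGE2 and 1 mM NAD+ (final), 20 nM enzyme, Tris-HCl pH 8 with Tween 20, after 15 min compound preincubation at room temperature. Fluorescence change, last versus first of five reads.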
ALDH1A1 inh: ALDH1A1 (human) enzyme inhibition; Purified ALDH1A1, NADH fluorescence, propionaldehyde substrate; Potency, µM (doses to about 75.3 µM), inactives show at the highest dose activity, negative = inhibition, most hits filed as inhibitors; AID 1030; 220,000 compounds, 7.3% hits; P00352;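 note: potency is the fitted concentration of half-maximal effect; plate controls were no enzyme wells and a reference inhibitor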
Target sequence (P00352 whole entry, looked up): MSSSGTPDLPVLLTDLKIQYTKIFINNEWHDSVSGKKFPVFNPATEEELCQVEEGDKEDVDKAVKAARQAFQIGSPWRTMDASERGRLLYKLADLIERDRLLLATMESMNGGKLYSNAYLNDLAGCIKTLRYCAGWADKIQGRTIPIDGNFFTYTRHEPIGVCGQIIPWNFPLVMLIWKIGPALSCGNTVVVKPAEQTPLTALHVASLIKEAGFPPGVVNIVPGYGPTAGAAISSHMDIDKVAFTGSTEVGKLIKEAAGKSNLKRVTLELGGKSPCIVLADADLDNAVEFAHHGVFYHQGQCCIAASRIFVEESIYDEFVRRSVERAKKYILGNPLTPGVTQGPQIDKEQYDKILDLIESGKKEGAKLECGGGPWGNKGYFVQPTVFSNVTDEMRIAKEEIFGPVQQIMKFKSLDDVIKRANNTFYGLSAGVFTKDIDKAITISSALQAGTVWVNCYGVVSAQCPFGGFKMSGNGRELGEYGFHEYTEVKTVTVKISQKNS
Lamin A splicing: LMNA splicing modulation | Potency, µM (doses to about 46.1 µM), for inactives: top-dose ratio change, negative = inhibition, actives largely listed as inhibitors | 200,000 compounds, 0.01% hits | HeLa LMNA splicing GFP/RFP minigene ratio, 48 h; active = well fitted inhibition curve with a large enough effect in the signal ratio, with a control signal flat, not every such curve was filed as active; inconclusive = small, poorly fitted or top-dose-only effect, or effect the other way, or a change in a side signal; the % refers to the signal ratio; note: potency is the fitted concentration of half-maximal effect
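S3 HeLa stable clones carrying a lamin A-EGFP splicing minigene plus DsRed2 were seeded at 600 cells/well in Opti-MEM with 2% FBS, pin-dosed and incubated 48 h at 37°C. Acumen cytometry (488 nm) gave the GFP/RFP total-intensity ratio.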
* hit, by the source's call; u = inconclusive; x = no result given; [ ] = dose if it differs, or a comment. In the library only some 10% were active in any assay of this set; here they are far more common. Unless noted, calls come from the whole dose curve; as a rule, active = well fitted inhibition curve with a large enough effect (not every such curve was filed as active); inconclusive = small, poorly fitted or top-dose-only effect, or another doubt; inactive = no such curve, though single readings can be large or run the other way. Unless noted, % is set by controls: 0 for no effect and ±100 for the full control effect.

SMILES | Luc counter | PNC assembly inh | HPGD inh | ALDH1A1 inh | Lamin A splicing
CCc1ccc(CNC(=O)c2ccc(CS(=O)(=O)Cc3ccccc3C)o2)cc1 | x | x | x | x | 7.2%[46 µM]
COc1cc(NS(=O)(=O)c2ccc3c(c2)CCN3S(C)(=O)=O)cc(OC)c1 | x | x | x | x | -0.3%[46 µM]
CCCCC(=O)N(Cc1ccc(-c2ccccc2-c2nn[nH]n2)cc1)[C@H](C(=O)O)C(C)C | x | x | x | x | -9.3%[46 µM]
CCCSC1=NC2(CCN(C(=O)NC3CCCCC3)CC2)N=C1c1ccc(Cl)cc1 | x | x | x | x | 8.1%[46 µM]
O=C(NCc1ccccc1)C1(c2ccccc2)CCN(S(=O)(=O)c2ccccc2)CC1 | -4.4% | 12.1 | -13.4% | 8.91µM* | 1.9%
COc1cc(/C=N/OCC(=O)NC2CCCCC2)ccc1OCc1ccccc1 | -1.2% | u | -22.5% | 22.4µM* | u
CCOC(=O)c1[nH]c2c(c1C)C(=O)CC(c1ccc(F)cc1)C2 (stereo not drawn) | 1.1% | -94.6* | -4.2% | 7.3% | u
Cc1cccc(-c2noc(CSc3nc(-c4ccc(F)cc4)cc(=O)[nH]3)n2)c1 | x | x | x | x | 5.2%[46 µM]
COc1ccc2c(c1)CCc1c(C(=O)N3CCOCC3)noc1-2 | -2.0% | -20.4 | -24.9% | -9.0% | -13.0%
CC(=O)c1ccc(OCc2ccc(C(=O)c3ccccc3)cc2)cc1 | -2.5% | x | x | 11.2µM* | x
CCOCCc1nn2c(=O)cc(COC(=O)c3ccc(NC(=O)c4ccc(F)cc4)cc3)nc2s1 | x | x | x | x | 6.8%[46 µM]
Cn1c(C(=O)NCCc2ccccc2)cc2cc(S(=O)(=O)N3CCCCC3)ccc21 | x | x | x | x | -0.7%[46 µM]
Cc1cnc(CNc2cc(-c3ccc4c(c3)OCO4)ncn2)cn1 | x | x | x | u | -5.5%
COc1ccc2nc(SCC(=O)N3CCN(c4ccc(F)cc4)CC3)c(C#N)cc2c1 | 8.0% | 16.0 | -6.3% | 7.94µM* | -3.1%
NS(=O)(=O)c1ccc(CCNC(=O)CSc2cccs2)cc1 | 1.4% | x | x | u | 2.4%[46 µM]
CC1(C(=O)OCC(=O)Nc2ccc3ccccc3c2)CC1(Cl)Cl (stereo not drawn) | -1.2% | x | x | u | x
Cc1ccc(O)c(C2=NOC(O)(C(F)(F)F)C2)c1 (stereo not drawn) | 1.0% | 19.9 | 14.1µM* | 2.9% | 0.3%
COc1ccc(OCCN2C(=O)NC(C)(c3ccc(C)cc3)C2=O)cc1 (stereo not drawn) | 0.7% | 241.9 | -12.6% | u | u
N#Cc1c(NC(=O)/C=C/c2ccco2)sc2c1CCCC2 | 2.0% | -112.5* | u | 31.6µM* | u
C/C=C1/C(=O)C[C@H]2[C@@H]3CCC4=CC(=O)CC[C@]4(C)[C@H]3CC[C@]12C | x | x | 0.5% | u | x
NC(=O)C[C@@H](N)C(=O)O | x | x | x | 9.7% | x
COC(=O)c1cccc(C23CC4(C2)[C@H](CN(CC2CCCCC2)[C@@H]4c2ccccc2)C3c2ccc(C(F)(F)F)cc2)c1 (stereo partly drawn) | -5.3% | x | -9.5% | 3.0% | x
CC(C)(C)C1=CC=C(C(C)(C)C)C(=O)C1=O | x | x | x | 1.58µM* | x
O=C(CC1CCCC1)Nc1ccc2c(c1)CCC2 | -6.0% | 62.8 | 14.1µM* | 3.7% | -3.1%
CC(=O)N(Cc1cccs1)Cc1cc2ccc(C)c(C)c2nc1Cl | -1.3% | x | x | 17.8µM* | 16.8%[46 µM]
SMILES | Luc counter | PNC assembly inh | HPGD inh | ALDH1A1 inh | Lamin A splicing
O=C1N=C(N2CCOCC2)SC1=C1CCCCC1 | u | -15.8 | -28.5% | 2µM* | u
Nc1nc(SCc2nc3sc4c(c3c(=O)[nH]2)CCCC4)n[nH]1 | -2.3% | -4.4 | -8.9% | u | u
CCCOc1ccc(C(=O)N2CCCC2C(=O)O)cc1 (stereo not drawn) | 3.6% | 36.5 | -7.1% | -3.4% | 13.1%
O=C(Nc1cc(C(F)(F)F)ccc1Cl)C(Sc1nnc(-c2cccs2)o1)c1ccccc1 (stereo not drawn) | x | 91.4 | x | 1µM* | u
Cc1cc(C)c2nc(Cl)c(CN(Cc3ccco3)C(=O)Nc3ccccc3C)cc2c1 | 11.5% | -90.4* | u | u | u
CCOC(=O)c1c(N)sn(-c2ccccc2C)c1=S | 11.4% | -21.3 | 11.2µM* | 3.55µM* | -1.7%
C=CC1=C2C=C(C3CC3)N(c3ccc(OC)cc3)C=C2C(=O)C(C)(OC(=O)c2ccco2)C1=O (stereo not drawn) | -0.4%[7.66 µM] | x | -7.7% | 10.3%[13.5 µM] | -11.5%[9.22 µM]
CCn1c(SCC(=O)Nc2cccc(C)c2)nc2c(c1=O)SC(C)C2 (stereo not drawn) | 5.9% | 8.1 | -21.9% | 20µM* | -15.0%
Cc1cc(C)cc(NC(=S)Nc2cccc3cnccc23)c1 | 2.1% | x | x | 11.2µM* | x
Cn1c(Cc2csc(N)n2)nnc1SCC(=O)NCc1ccccc1 | -0.9% | -92.0* | -9.9% | 28.2µM* | 1.1%
COC(=O)[C@]1(C)CCC(c2ccc(C)cc2)=C(CC(=O)O)C1 | -2.8%[7.66 µM] | x | -6.7% | -4.8%[13.5 µM] | x
C=CC1=C2C=C(C3CC3)N(CCOC)C=C2C(=O)C(C)(OC(=O)c2ccco2)C1=O (stereo not drawn) | -1.1%[7.66 µM] | x | -8.6% | 2.5%[13.5 µM] | -5.9%[9.22 µM]
COc1ccc(C/C(C)=N/NC(=S)Nc2ccccc2)cc1 | 1.9% | 3.0 | -29.7% | 22.4µM* | 4.6%
Cc1cc(C(=O)Nc2sc3c(c2C#N)CCC3)no1 | -1.7% | -85.4* | -9.6% | u | -24.0%
COc1ccc(/C=C/C(=O)c2ccc(C)s2)cc1 | -25.4% | x | u | u | x
O=C(O)c1n[nH]c2c1CCCC2 | -0.6% | 20.1 | 0.0% | 4.0% | -5.6%
COc1c(S(=O)(=O)n2nc(C)cc2C)ccc(Cl)c1Cl | -1.3% | 8.3 | 22.4µM* | 28.2µM* | u
CCCCC/C=C\C/C=C\CCCCCCCC(=O)NCCc1ccc(O)c(O)c1 | -1.7% | x | -2.2% | -14.0% | x
NSc1nc(N)c2nc(-c3ccccc3)c(-c3ccccc3)nc2n1 | 0.2% | x | x | 14.1µM* | x
Cc1ccc(C=Nc2ccccc2C(N)=O)o1 | u | -92.8* | u | u | 23.0%
O=C(NCC1CCCO1)c1ccc(OC2CCN(C(=O)C3CC3)CC2)cc1 (stereo not drawn) | 4.6% | x | x | 1.2% | u
